Screens deposited in PubChem by several laboratories.
Rows were chosen to be rich in hits. Some 3.5% of all compounds tested hit in one or more screens of this group.
Rv3671c protease: inhibitors of M. tuberculosis serine protease Rv3671c; P9WHR9; inhibition, % at 5.96 µM; hit rate 0.048% among 320,000; in the data active = inhibition above about 38%;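 note: extracellular domain of Rv3671c used as enzyme; 0% = enzyme with DMSO and 100% = no enzyme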
GDH-TPI counter-1: counter-screen for M. tuberculosis FBA inhibitors: GDH-TPI coupled enzymes | hit rate 1.2% among 360,000 | inhibition, % at 4.8 µM | AID 588335 | GDH-TPI coupled enzyme counterscreen, NADH absorbance; in the data active = inhibition above about 30%;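 note: 0% = DMSO wells and 100% = wells lacking the enzyme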
Mtb FBA inh: inhibitors of M. tuberculosis fructose-bisphosphate aldolase; P9WQA3; purified M. tuberculosis FBA, fluorescence read-out; inhibition, % at 1 µM; hit rate 2.3% among 360,000;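 note: 0% = vehicle and 100% = reference inhibitor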
Target sequence (P9WQA3 whole entry, looked up): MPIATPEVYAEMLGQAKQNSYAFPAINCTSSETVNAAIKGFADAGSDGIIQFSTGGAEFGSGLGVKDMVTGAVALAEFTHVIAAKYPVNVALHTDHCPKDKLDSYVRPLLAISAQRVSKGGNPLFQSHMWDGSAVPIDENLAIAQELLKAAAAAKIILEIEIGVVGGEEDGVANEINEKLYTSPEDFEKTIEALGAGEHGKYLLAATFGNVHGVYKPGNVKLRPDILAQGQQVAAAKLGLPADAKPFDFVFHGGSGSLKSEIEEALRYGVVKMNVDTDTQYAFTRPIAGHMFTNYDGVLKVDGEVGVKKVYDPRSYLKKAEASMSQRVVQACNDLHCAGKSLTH
Mtb UGM inh: inhibitors of M. tuberculosis UDP-galactopyranose mutase | P9WIQ1 | hit rate 0.06% among 320,000 | inhibition, % at 10 µM | purified UGM, fluorescence polarization probe displacement; in the data active = inhibition above about 10%, passing the limit was not always enough
Mtb bLac sens: beta-lactam sensitization of Mtb H37Rv | AID 434955 | M. tuberculosis H37Rv growth with meropenem, percent inhibition | inhibition, % at 25 µM | hit rate 0.27% among 330,000; call rule not given here;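 note: growth measured after seven days incubation then overnight dye step; 0% = bacteria only wells and 100% = bacteria with antibiotic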
Mtb FBA inh conf: Mtb FBA inhibition, confirmed; shares compounds with Mtb FBA inh; purified M. tuberculosis FBA, fluorescence read-out; inhibition, % at 1 µM; hit rate 78% among 5,600; AID 651616;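 note: 0% = vehicle wells and 100% = reference inhibitor wells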
GDH-TPI counter-2: inhibits GDH-TPI coupling enzymes, flagging Mtb FBA hits | shares compounds with Mtb FBA inh | GDH-TPI coupled enzyme counterscreen, fluorescence | inhibition, % at 1 µM | hit rate 81% among 5,600 | AID 652141; in the data active = inhibition above about 10%
Active calls of the source: *; / = not tested or not shown; + = active, no number. Cut-off read from the data, not from the text of the source, unless noted: active = inhibition above about 27%; inactive = the rest.

SMILES	Rv3671c protease	GDH-TPI counter-1	Mtb FBA inh	Mtb UGM inh	Mtb bLac sens	Mtb FBA inh conf	GDH-TPI counter-2
COc1ccc(NC(=O)NNC(=O)c2ccc3ccccc3c2O)cc1OC	6	9	36*	-2	3	/	+
Cc1cccn2c(=O)c3cc(C(=O)NCc4ccc(F)cc4)c(=N)n(CCCN4CCOCC4)c3nc12	/	9	80*	/	/	81*	82*
COc1ccc(-c2ccc3nnc(SCC(N)=O)n3n2)cc1	-5	19	29*	2	-6	85*	60*
CCS(=O)(=O)NCCc1csc(-c2ccc(OC)c(OC)c2)n1	-2	12	55*	-3	-2	-3	-5
NC(=O)CSc1oc(-c2ccc(F)cc2)nc1S(=O)(=O)c1ccccc1	1	9	62*	2	6	158*	89*
COC(=O)C1=C(C)N(Cc2ccco2)C(=O)N[C@H]1c1ccc(Br)cc1	-5	/	/	-1	-5	/	/
O=C(NCCS(=O)(=O)NCc1ccccc1Cl)c1ccccc1	-4	13	-3	1	-10	/	/
O=C(Nc1ccc(-c2nc3c(ccc4ccccc43)o2)cc1)c1ccco1	-22	48*	54*	0	9	107*	103*
CN1CCc2c(sc3c2c(=O)n(-c2cccc(Cl)c2)c2nncn32)C1	-1	0	6	-1	0	/	/
O=C(COc1ccc2c(-c3ccccc3)cc(=O)oc2c1)NCC1CCC(C(=O)O)CC1 (stereo not given)	4	19	-1	-1	-2	/	/
Cc1cccn2c(=O)c3cc(C(N)=S)c(=N)n(CCCN4CCOCC4)c3nc12	-1	-1	57*	1	-3	56*	55*
CC(C)c1ccc(C2NC(=O)NC3=C2CCc2ccccc23)cc1 (stereo not given)	-1	4	32*	-3	17	63*	35*
Cc1nccc(-c2ccc3c(c2)OCO3)n1	-10	9	29*	1	4	68*	48*
Cc1ccc(/C=N/NC(=O)c2ccccc2OCc2ccc(F)cc2)o1	-7	24	94*	-4	3	54*	47*
O=S(=O)(c1ccccc1)N(CC1CO1)c1cc(Cl)ccc1Cl (stereo not given)	-4	7	3	8	2	/	/
Nc1ccccc1C(=O)NCc1ccc(F)cc1	7	10	77*	1	-4	/	+
COC(=O)C(=O)/C=C(\O)c1c(C)cc(C)cc1C	-8	-3	-1	0	-8	/	/
CC(C)(Oc1ccc(Cl)cc1)C(=O)OCC(=O)N1CCN(c2ccccc2)CC1	4	-4	0	0	40	/	/
CC(C)CCNC(=O)c1cn(CC(C)C)c(=O)c2c1c1ccccc1n2C	-8	4	2	0	-7	/	/
CC(=O)Nc1cccc(C(=O)N/N=C/c2cccnc2)c1	8	3	-3	2	-1	/	/
Cc1ccc(S(=O)(=O)c2nc(-c3ccccc3)oc2NCc2cccnc2)cc1	7	7	-1	2	-11	/	/
O=C(c1cc(-c2cccs2)nc2ccccc12)N1CCN(CCO)CC1	/	8	99*	/	/	+	+
O=C(NCc1ccco1)c1ccc(OC2CCN(Cc3ccccn3)CC2)cc1	/	-3	-1	/	/	/	/
CCOC(=O)c1cc(-c2ccc(OC(F)F)cc2)nc2nc(SC)[nH]c(=O)c12	3	29	72*	4	0	101*	88*
COc1ccc(-c2cn3cccnc3n2)cc1NC(=O)c1ccc(Br)o1	-6	13	30*	0	/	9	5
SMILES	Rv3671c protease	GDH-TPI counter-1	Mtb FBA inh	Mtb UGM inh	Mtb bLac sens	Mtb FBA inh conf	GDH-TPI counter-2
CC1(C)Cc2c(cnn2-c2ccccc2)C(NC(=O)c2ccc[n+]([O-])c2)C1 (stereo not given)	0	10	5	1	-4	/	/
O=C(NN1CCOCC1)c1cc(-c2cccs2)nc2ccccc12	-1	20	51*	0	5	36*	21*
COc1ccc(CC(=O)NCC(=O)N/N=C/c2sccc2C)cc1	2	-2	0	-2	-1	/	/
Cc1nc2ccc(-c3nc4cc(N)ccc4o3)cc2[nH]1	-4	21	12	2	-1	/	/
COc1ccc(S(=O)(=O)N2CCC(C(=O)NCCC(=O)Nc3nccs3)CC2)cc1	4	-1	0	-1	-1	/	/
CCOc1ccc2nc(N3CCOCC3)nc(C)c2c1	7	15	51*	-1	-2	131*	109*
COc1cc(C)cc2oc(=O)c(CC(=O)N3C[C@H]4C[C@@H](C3)c3cccc(=O)n3C4)c(C)c12	-5	4	81*	3	9	139*	124*
O=C(C(O)c1ccc(Br)cc1)N1CCC(Nc2ccc3[nH]ncc3c2)CC1 (stereo not given)	/	5	42*	/	/	+	+
COc1ccc(/C(C)=N/N=C(N)N)c(O)c1	0	9	2	-2	-4	/	/
COc1ccccc1-c1sc2cc3c(cc2c1C#Cc1cncn1C)OCO3	-4	10	48*	-1	97	88*	61*
O=C(Nc1ccnn1C1CCN(C(=O)c2cc(Cl)ccc2F)CC1)C1CCOC1 (stereo not given)	10	-10	-2	1	-2	/	/
c1ccc(C2=NN(c3ccccc3)CC2)cc1	3	25	49*	-2	-5	-2	-5
C[C@@H]1CN([C@H](C)CO)C(=O)c2cc(/C=C/c3ccccc3)cnc2O[C@H]1CN(C)C(=O)NC1CCCCC1	/	12	60*	/	/	75*	70*
O=C(O)CCC(=O)NN1C(=O)c2ccccc2NC1c1ccc(F)cc1 (stereo not given)	5	3	40*	1	-5	127*	95*
C[C@@H](C(=O)NCCc1ccccc1)N1C(=O)N2CCc3c([nH]c4ccccc34)[C@@]2(C)C1=O	-2	1	0	6	-2	/	/
COc1ccc(-c2cc(CCC(=O)N3CCN(c4cc(C)ccc4C)CC3)on2)cc1	/	6	2	/	/	/	/
N#C/C(=C(/O)CCCl)c1ccccn1	6	5	59*	0	-15	87*	55*
C[C@]12c3[nH]c4cc(-c5ccco5)ccc4c3CCN1C(=O)[C@@H](CC(=O)NCCN1CCOCC1)C[C@@H]2C(=O)N1CCCCC1	/	13	35*	/	/	-3	-5
Cc1nc2ccccn2c1-c1nnco1	-2	3	36*	-2	4	5	-4
COc1ccc2[nH]c(C(=O)Nc3ncc(C)cc3Br)cc2c1	1	-3	6	0	-8	/	/
CCc1ccc2oc(-c3cccc(N)c3)nc2c1	1	4	63*	1	98	127*	104*
Cc1cc(NC(=O)c2ccc3c(c2)OCCO3)ccc1NC(=O)c1ccco1	3	2	-5	-1	-7	/	/
CC(C)=CCn1c2ccc(NC(=O)Nc3ccc(N(C)C)cc3)cc2c(=O)n1C	/	4	3	/	/	/	/
